Measured values published in PubChem BioAssay (NCATS).
Several values for one entry are separate records, joined by “and”; a condition that tells them apart may be missing. Equal values may be shown once. Results filed as inconclusive are left out. Some compounds were tested as several samples or in several runs, with calls that do not always agree. A number with no mark means an inactive call. Activity calls are given as the source filed them. Calls follow the shape of the dose curve; as a rule, active = well fitted cell-killing curve with a large enough effect; inconclusive = small, poorly fitted or top-dose-only effect; inactive = flat fitted curve, though single readings scatter.

Assay: Cellular viability qHTS for adrenocortical cancer (ACC) cell line SW-13 (AID 1963989); also: nearly all actives have a fitted effect of over 65% in size;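 as to activity (max response): cells grown in serum-free medium with ITS supplement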
Conditions: SW-13 ACC cells viability, CellTiter-Glo, 48 h; activity (max response): stronger effect = lower value
Source text: PI: Naris Nilubol, MD Surgical Oncology Program, National Cancer Institute (NCI) National Institute of Health (NIH), Bethesda, Maryland Adrenocortical cancer (ACC) is a rare malignancy with poor survival outcomes and few treatment options. Currently, mitotane is the only FDA-approved therapy for ACC. Although adjuvant radiation therapy is rarely utilized, it has the potential to improve survival in select cases. Through a quantitative high-throughput drug screen (qHTS), we identified auranofin (AF), a thioredoxin reductase (TXNRD) inhibitor, as a promising candidate drug. This study aims to evaluate whether AF can enhance the efficacy of radiation therapy in the treatment of ACC. Two human ACC cell lines, SW-13 and NCI-H295R, were screened using the National Center for Advancing Translational Sciences (NCATS) Pharmaceutical Collection (NPC) and the Mechanism Interrogation PlatE (MIPE) library (~4,991 compounds). CellTiter-Glo (Cat # G7570, Promega, Madison, WI) was utilized to measure cell viability. Described herein are the results of the corresponding viability assay.
PROTOCOL TABLE (as described by Inglese J, Shamu CE and Guy RK. 2007) SEQUENCE No. (e.g., 1, 2, 3, etc.); […] (e.g., Cells, Incubation, Reagent, etc.); VALUE; DESCRIPTION. 1; Cells; 5 uL; white, solid-bottom, 1536-well tissue-culture treated plates. 2; Time; overnight culture at 37C with 5% CO2. 3; Compounds and control; 23 nL; Kalypsis pin tool (Wako USA) equipped with a 1536-well pin head to transfer to the assay plates. 4; Time; 48 hours; 37C with 5% CO2. 5; Reagent; 4 uL; CellTiter-Glo luminescent substrate mix. 6; Time; 20 min at room temperature. 7; Detection; Luminescence; ViewLux plate reader NOTES (numbers refer to Sequence numbers above) 1. SW13 cells were harvested from a T175 flask and resuspended in ITS-supplemented DMEM serum-free medium at a concentration of 300 000 cells/mL. Then 5 uL of resuspended cells were dispensed into each well of white, solid-bottom, 1536-well tissue-culture-treated plates using a multidrop combi dispenser. The plates were covered with stainless steel gasket lids. 2-3. The plates were cultured overnight at 37C with 5% CO2. Twenty-three nL of compounds (eight selected concentrations from the NPC / MIPE) or positive control (10 mM stock of bortezomib) in DMSO was transferred to each well of the assay plate using a pin tool (Kalypsys, San Diego, CA, USA). The final concentration of the compounds in the 5 uL assay volume ranged from 0.5 nM to 46 uM. 4-6. After 48 hours of incubation at 37C and 5% CO2, 4 uL of CellTilter-Glo luminescent substrate mix (Promega, Madison, WI, USA) was added to each well. Then the plates were incubated for 20 minutes at room temperature. 7. After incubation, luminescence was measured using a ViewLux plate reader (PerkinElmer, Waltham, MA, USA) with a clear filter was used to measure the number of metabolically competent cells. To determine compound activity in the qHTS assay, the titration-response data for each sample was plotted and modeled by a four-parameter logistic fit yielding IC50 and efficacy (maximal response) values. […] REFERENCES: Inglese J, Shamu CE and Guy RK, Reporting data from high throughput screening of small molecule libraries, Nature Chemical Biology, 2007, 3(8): 438-441. doi.org/10.1038/nchembio0807-438.
% is scaled to controls: 0 for no effect and ±100 for the full control effect; potency is read from the fitted curve at half-maximal effect.

Row | Compound | activity (max response) | Potency
1 | C#CCN(C)Cc1ccccc1 | 11.7% | –
2 | Cc1c(F)cc(C(=O)NC2CC2)cc1-c1ccc(C(=O)NCC(C)(C)C)cn1 | 1.4% | –
3 | COc1ccc([C@@H](O)[C@@H](C)Oc2ccc([C@H]3O[C@H](c4ccc(O[C@H](C)[C@H](O)c5ccc(OC)c(OC)c5)c(OC)c4)[C@H](C)[C@H]3C)cc2OC)cc1OC | – | 0.316 µM (active)
4 | NC1(c2ccc(-c3nc4ccn5c(=O)[nH]nc5c4cc3-c3ccccc3)cc2)CCC1 | – | 20.6 µM (active) and 17.8 µM (active)
5 | CN1CCC(CNc2ccc3ncc(-c4cccc(OC(F)(F)F)c4)n3n2)CC1 | – | 15.8 µM (active)
6 | c1cc(-c2sc(-c3ccncc3)c(-c3ccncc3)c2-c2ccncc2)ccn1 | 2.5% | –
7 | CC(=O)Nc1ccc(S(=O)(=O)Nc2cc(C)on2)cc1 | 11.6% | –
8 | COc1cc2c(Nc3ccc(Br)cc3F)ncnc2cc1OCC1CCN(C)CC1 | -8.28% | 17.8 µM (active)
9 | O=C(O)Cc1sc(-c2ccccc2)nc1-c1ccc(Cl)cc1 | 0.388% | –
10 | CN(C)CCCOc1nn(Cc2ccccc2)c2ccccc12 | – | 11.6 µM (active)
11 | CCC(C(=O)NC(=O)NC(C)=O)c1ccccc1 (stereo not given) | -1.46% | –
12 | O=c1[nH]cnc2c1ncn2[C@@H]1O[C@H](CO)[C@@H](O)[C@H]1O | 4.44% | –
13 | CO[C@@H]1[C@@H](OC)[C@H](C)[C@@](O)(CC(=O)O)O[C@H]1[C@H](C)[C@H]1O[C@@]2(CC[C@@](C)([C@H]3CC[C@@](C)([C@@H]4O[C@@H]([C@H]5O[C@](C)(O)[C@H](C)C[C@@H]5C)C[C@@H]4OC4C[C@H](OC)[C@@H](OC)[C@H](C)O4)O3)O2)C[C@H](O)[C@H]1C (stereo not given in full) | – | 1.46 µM (active)
14 | COC(=O)Nc1nc2ccc(S(=O)c3ccccc3)cc2[nH]1 (stereo not given) | – | 8.91 µM (active) and 259 nM (active)
15 | CNC1(C)C2CCC(C2)C1(C)C (stereo not given) | -10.9% | –
16 | O=C(Nc1cccc(C(F)(F)F)c1)Nc1cc(S(=O)(=O)NC2CC2)ccc1-c1ccsc1 | – | 28.2 µM (active)
17 | CNC(=O)c1cc(COc2nnc(Nc3ccc(Cl)cc3)c3ccoc23)ccn1 | -21.4% | –
18 | COCCNCc1ccc(-c2cc3nccc(Oc4ccc(NC(=S)NC(=O)Cc5ccc(F)cc5)cc4F)c3s2)nc1 | – | 28.2 µM (active)
19 | O=C(O)CN(CCN(CC(=O)O)CC(=O)O)CCN(CC(=O)O)CC(=O)O | 9.05% | –
20 | NC[C@H]1O[C@H](O[C@H]2[C@H](O)[C@@H](O[C@H]3O[C@H](CO)[C@@H](O)[C@H](N)[C@H]3O)[C@H](N)C[C@@H]2N)[C@H](N)C[C@@H]1O | 4.38% | –

Row | Compound | activity (max response) | Potency
21 | O=C(Cn1ccnc1[N+](=O)[O-])NCCO | 10.4% | –
22 | C[C@H](NC(=O)Cc1cc(F)cc(F)c1)C(=O)N[C@H](C(=O)OC(C)(C)C)c1ccccc1 | 3.52% | –
23 | OC1(c2ccc(Cl)c(C(F)(F)F)c2)CCN(CCCC(c2ccc(F)cc2)c2ccc(F)cc2)CC1 | – | 4.11 µM (active)
24 | O=C(Nc1nnc(-c2ccco2)o1)c1cc(-c2ccccc2)nc2ccccc12 | – | 20 µM (active)
25 | O=C1NCCc2[nH]c(-c3ccncc3)cc21 | – | 7.94 µM (active)
26 | Cc1cc(O)c(-c2ccc([C@@H](C)CN)cc2)c2c1[nH]c(=O)c1sccc12 | -7.01% | –
27 | CC(=O)Nc1cccc(O)c1 | -1.77% | –
28 | COC(=O)c1cc(S(N)(=O)=O)ccc1OC | 6.75% | –
29 | CCOCc1nc2c(N)nc3ccccc3c2n1CC(C)(C)O | -23.1% | –
30 | COc1ccc(F)c(F)c1C(=O)c1cnc(NC2CCN(S(C)(=O)=O)CC2)nc1N | – | 3.55 µM (active)
31 | CCCCOc1ccc(CC(=O)NO)cc1 | -10.9% | –
32 | C=CCNC1=C2C[C@@H](C)C[C@H](OC)[C@H](O)[C@@H](C)/C=C(\C)[C@H](OC(N)=O)[C@@H](OC)/C=C\C=C(/C)C(=O)NC(=CC1=O)C2=O | – | 3.55 µM (active)
33 | Nc1ccc(S(=O)(=O)Nc2ccc(Cl)nn2)cc1 | 1.77% | –
34 | CC(C)C(=O)OCc1cccc(OC(=O)[C@@H]2N3C(=O)[C@@H](NC(=O)Cc4ccccc4)[C@H]3SC2(C)C)c1 | 14.5% | –
35 | CN(C)CCCSc1ccccc1NC(=O)/C=C/c1ccccc1 | 8.03% | –
36 | COc1ccc2cc(C=O)ccc2c1 | 8.85% | –
37 | CC(C)(C)NCC(O)c1ccc(O)c(CO)c1 (stereo not given) | 0.289% and -0.385% | –
38 | C/C(=N\O)c1ccc(OCC(=O)N2CCCCC2)cc1 | -4.8% | –
39 | OCc1ccc(-c2nn(Cc3ccccc3)c3ccccc23)o1 | -19% | –
